GAA850 FXN act – increases GAA850 frataxin promoter reporter activity; HEK293 lucGAA850 FXN promoter luciferase reporter, 24 h; percent of 10 µM SAHA response; activation, % at 6 µM; 360,000 compounds, 0.56% hits; AID 540364;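 active = activation above the average of all compounds screened plus 3 SD, cutoff fixed separately per campaign, cut at about 7.5% in these data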;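 note: 0% = DMSO wells and 100% = 10 µM SAHA wells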
Wnt act – Wnt/beta-catenin pathway activation. Wnt/beta-catenin reporter cell assay, activator, plate reader. AID 743398. 300,000 compounds, 1.2% hits. activation, % at 9.35 µM; in the data active = activation above about 30%, passing the limit was not always enough; inconclusive = no clear call, values can overlap the other calls;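 note: 0% = neutral control wells and 100% = positive control wells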
MITF TRPM1 HTS – activators of MITF-driven TRPM1 promoter activity in SK-MEL-5 cells; SK-MEL-5 TRPM1-promoter luciferase, 24 h; % of positive control, neutral wells = 0; activation, % at 12.5 µM; 300,000 compounds, 0.75% hits; AID 588334;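 active = mean activation of at least 80% with every replicate also reaching 80%; inconclusive = mean reaches 80% but some replicate falls short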;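 note: 0% = neutral control wells and 100% = parthenolide positive control wells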
AHR activator – human AHR activation | P35869 | AHR-responsive luciferase reporter cells, luminescence | activation, % at 5 µM | 320,000 compounds, 2.5% hits | AID 2796; in the data active = activation above about 47%;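 note: 0% = vehicle wells and 100% = reference agonist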
esBAF inh – SWI/SNF esBAF complex inhibition | mouse ES cells, Bmi1-luciferase knock-in reporter, 24 h; 100% = twice the neutral-well signal | reporter increase, % at 12.5 µM | 350,000 compounds, 2% hits | AID 602393; in the data active = activation above about 40%; inconclusive = no clear call, values can overlap the other calls;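 note: 0% = median of the plate's neutral control wells and 100% = double that signal; a rise in the Bmi1 reporter signal indicates esBAF inhibition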
The depositor's hits bear a star; ? = inconclusive; . = no result given. Hits are enriched below; roughly 4.2% of the tested compounds scored in any of these assays.

SMILES	GAA850 FXN act	Wnt act	MITF TRPM1 HTS	AHR activator	esBAF inh
Cc1ccc2nc(Cl)c(/C=N/Nc3ccc(C(=O)O)cc3)cc2c1	2.3	42.8*	64.7	21.8	21.6
CCOc1ccc(-c2nnc(-c3cccs3)o2)cc1OCC	7.4	.	.	2.4	11.0
O=C(Nc1ccc(NC(=O)C2CC2)cn1)c1ccccc1Cl	0.1	36.9*	35.0	3.0	42.4*
COc1ccc(NC(=O)c2ccc(C)cc2)cc1	2.9	9.3	42.3	-7.9	-29.7
O=C(N/N=C1\CCc2ccccc21)c1ccccc1O	0.2	.	-16.7	2.9	.
O=c1c2cc(Br)ccc2nc2n1CCCCC2	4.0	.	27.7	-4.8	.
COc1ccc(NC(=O)N(C)C[C@H]2Oc3c(NC(=O)c4cnccn4)cccc3C(=O)N([C@H](C)CO)C[C@@H]2C)cc1	.	.	.	.	7.9
COC(=O)c1c(-c2cccnc2)csc1NC(=O)c1cc(C)on1	6.5	29.3	57.5	68.4*	33.9
O=C(Nc1ccccc1)c1cc(C2CCCN(C(=O)CCc3ccccc3)C2)on1 (stereo not drawn)	0.7	17.0	.	.	64.3*
CC(C)Cc1ccc(-c2cc3nc(NCC4CC4)ccn3n2)cc1	4.1	-1.5	.	.	83.2*
CN(C)c1ccc(/C=C2\CCCc3c2nc2ccccc2c3C(=O)O)cc1	3.8	17.9	70.2	8.2	58.8*
CCN1C(=O)[C@H]2[C@@H](c3ccc(C)cc3)N3C(=O)N(c4ccc(C)cc4)C(=O)[C@@]3(CC)[C@H]2C1=O	4.5	4.6	5.1	2.7	46.8*
COc1cc(/C=N/N(C)c2ccccc2)cc(Cl)c1O	4.5	8.8	23.7	52.3*	50.3*
NC(=O)c1nsc(C(=O)N(c2cccc(F)c2)C(C(=O)NCC2CCCO2)c2c[nH]c3ccccc23)c1N (stereo not drawn)	-0.3	0.9	14.8	64.6*	18.0
Cc1[nH]c2ccccc2c1C(=O)COC(=O)c1ccccc1O	4.4	-1.0	110.8*	9.1	123.8*
O=C1C(C=NCc2ccccn2)=C(O)c2ccccc21	5.9	-1.6	50.3	60.3*	73.4*
O=S(=O)(Nc1cccnc1Cl)c1ccc(F)cc1	-0.6	-3.2	7.6	-1.4	-0.7
O=C(Nc1nc(-c2ccccc2)cs1)c1ccco1	2.4	43.3*	.	-6.8	.
Cc1cc(C(=O)COC(=O)c2ccc(NC(=O)CC#N)cc2)c(C)n1C1CC1	3.6	8.5	50.4	.	68.1*
Cc1nc(Nc2cccc(F)c2)c2oc3ccccc3c2n1	3.5	5.6	10.0	48.8*	18.9
COCC(=O)Nc1ccc2c(c1)C(=O)N(C)C[C@H](OC)[C@@H](C)CN(CC1CC1)[C@H](C)CO2	.	.	.	.	0.6
CCCC(C)C(=O)Nc1nc(C)c(-c2csc(Nc3cc(Cl)ccc3C)n2)s1 (stereo not drawn)	-0.3	-5.6	.	40.7	-22.1
CCCC(=O)Nc1ccc2c(c1)OC[C@H](C)N(Cc1ccc(-c3ccccn3)cc1)C[C@@H](C)[C@@H](OC)CN(C)C2=O	.	.	.	.	0.8
C[C@H](CO)N1C[C@H](C)[C@H](CN(C)Cc2ccc(C(=O)O)cc2)Oc2ccc(NC(=O)NC3CCCCC3)cc2CC1=O	.	.	.	.	2.8
C[C@H]1CN([C@@H](C)CO)C(=O)c2cc(NS(=O)(=O)c3ccc(Cl)cc3)ccc2O[C@H]1CN(C)S(=O)(=O)c1cn(C)cn1	.	.	.	.	-1.8
SMILES	GAA850 FXN act	Wnt act	MITF TRPM1 HTS	AHR activator	esBAF inh
O=C(C[C@H]1C[C@@H]2c3cc(NC(=O)Nc4ccccc4)ccc3O[C@@H]2[C@H](CO)O1)NCc1cccnc1	.	.	.	.	6.1
CCc1nc(SCC(=O)c2ccc(Cl)s2)c2oc3ccccc3c2n1	0.7	.	1.1	60.0*	-5.5
COc1ccc2nc(N(CCN(C)C)C(=O)c3ccc4ncsc4c3)sc2c1	4.0	?	.	.	80.6*
COc1cccc(/C=N/Nc2cc(N3CCOCC3)ncn2)c1O	-0.8	-5.5	6.3	47.5*	-42.2
CN1c2ccc(Br)cc2[C@@H]2[C@@H](CCN2C(=O)C2CCOCC2)[C@H]1CO	.	.	.	.	-0.4
COc1cccc(-c2cc3nc(Nc4ccc(OC)c(OC)c4)n(C)c(=O)c3s2)c1	2.5	-0.1	.	.	52.8*
O=C(CSc1ccc(Cl)cc1)N1CCOCC1	-0.7	4.9	21.6	-1.5	10.3
O=C(Nc1ccc2c(c1)CCC2)c1cc(F)cc(F)c1	3.9	0.8	83.4*	-0.1	47.4*
O=C(NC(=S)Nc1ccc2ncccc2c1)c1ccccc1	7.2	15.1	74.9	18.7	67.2*
NC(=O)c1cccc(-c2noc(-c3ccccc3F)n2)c1	1.7	5.9	31.9	-17.8	-52.0
CC1CCc2c(sc(Nc3nc4c(F)cccc4s3)c2C(N)=O)C1 (stereo not drawn)	3.8	.	-3.1	56.3*	.
COc1ccc(NC(=O)c2ccc(-c3c(C)noc3C)c3ccoc23)cc1	0.1	23.4	.	.	55.6*
O=C(Nc1ccc(-c2cnco2)cc1)c1ccccc1	2.3	21.5	85.9*	-1.9	.
Oc1sc(C=Nc2ccc(F)cc2)c2ccccc12	2.3	42.2*	28.5	36.2	28.3
Cc1ccc(S(=O)(=O)Nc2cc3c(C(=O)Nc4ccccc4)c(C)oc3c3ccccc23)cc1	-2.2	-0.3	-11.4	63.8*	0.8
O=C(Nc1ccc(N2CCOCC2)cc1N1CCOCC1)c1ccccc1	0.1	-1.3	3.6	-0.3	-7.2
Cc1ccc(C2=NN3C(C(=O)c4ccccc4)Oc4ccccc4C3C2)cc1 (stereo not drawn)	2.4	43.2*	.	22.5	68.2*
CCCNC(=O)N[C@@H]1C=C[C@H](CC(=O)NCCc2ccccc2)O[C@@H]1CO	.	.	.	.	0.8
CCCc1cc(C(=O)NCc2cccs2)no1	1.4	26.7	.	2.9	54.3*
COc1ccc(NC(=O)Nc2ccc3c(c2)CC(=O)N([C@H](C)CO)C[C@@H](C)[C@H](CN(C)C(=O)Nc2ccc(F)cc2)O3)cc1	.	.	.	.	-3.8
COc1ccc(C2=NN3C(C2)c2ccccc2OC3c2cccs2)cc1 (stereo not drawn)	4.8	49.5*	56.8	2.5	.
O=C(C[C@H]1C[C@@H]2c3cc(NC(=O)c4ccc5c(c4)OCO5)ccc3O[C@@H]2[C@@H](CO)O1)NCc1cccc(F)c1	.	.	.	.	3.4
COc1cccc(NC(=O)c2ccccc2F)c1	4.7	?	86.6*	-2.0	38.1
